Screens (PubChem)
IL1B secr inh: blocks inflammasome-driven IL-1 beta release; activity change, % at 57.5 µM; 360,000 tested, 4.7% active; THP-1 LPS/ATP IL-1B secretion, AlphaLISA, 16 h; hits give low values; in the data active = activity change below about -50%; inconclusive = mostly about -30% to -49%
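THP-1 cells pretreated 1 hr with compounds (up to 57.5 uM final), then stimulated with LPS (250 ng/mL final) plus ATP (1.25 mM final); secreted IL-1B measured by AlphaLISA after 16 hr, decreased signal indicating inhibition.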
DT40 TDP1 no CPT: qHTS for Inhibitors of human tyrosyl-DNA phosphodiesterase 1 (TDP1): qHTS in cells in absence of CPT; DT40 Tdp1-/- hTDP1 cells, no CPT, ATP luminescence, 48 h; Potency, µM (series often up to 46.2 µM), usual class: inhibitors; 420,000 tested, 15% active; note: nearly all actives have a fitted effect of over 55% in size
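Growth of hTDP1-complemented DT40 Tdp1-knockout cells is measured by ATP luminescence after at least 48 hr compound exposure at 37 °C, with DMSO substituting for the 20 nM CPT used in the parallel screen.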
HT1080 IDH1KD tx: kills HT-1080 cells with IDH1 knockdown; HT-1080 IDH1 knockdown viability, ATP luminescence, 48 h; Potency, µM (doses to about 46.1 µM), most hits filed as cytotoxic; 360,000 tested, 2% active
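Luminescent ATP read-out (CellTiter-Glo, 10 min at room temperature) after 48 h compound exposure at 37 °C gave viability of IDH1-knockdown HT-1080 cells. Activity was normalised to DMSO and cell-free wells, then fitted as concentration-response curves.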
TDP1 cell CPT: DT40-hTDP1 cell growth loss with CPT; chicken DT40 Tdp1-/-;hTDP1 cells + 20 nM CPT, ATP luminescence, 48 h; Potency, µM (highest dose often 46.2 µM), usual class: inhibitors; 420,000 tested, 12% active; AID 686979; note: nearly all actives have a fitted effect of over 55% in size
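Cell growth measured by CellTiter-Glo luminescence after a minimum 48 h, 37 C compound exposure with 20 nM CPT in Tdp1-knockout DT40 cells stably expressing hTDP1, seeded 400/well; qHTS titration format.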
HT1080NT lethal: kills 2HG-producing HT-1080-NT fibrosarcoma cells. HT-1080-NT fibrosarcoma viability, CellTiter-Glo ATP luminescence, 48 h. Potency, µM (highest dose often 46.1 µM), usual class: cytotoxic. 360,000 tested, 1.6% active. AID 686970;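 note: NT is the 2HG producing partner of a matched IDH1 knockdown line; nearly all actives have a fitted effect of over 55% in size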
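Viability of the 2HG-overproducing fibrosarcoma line after 48 hours of compound exposure at 37 degrees C was determined by luminescence with CellTiter-Glo, and concentration-effect curves were then fitted and categorized.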
Of the large screens only hits and unclear results are named; the others gave an inactive call. Sampled rows, rich in hits. Any-hit rate of the full collection: about 19%. Unless noted, calls come from the whole dose curve; as a rule, active = well fitted curve in the direction sought with a large enough effect; inconclusive = small, poorly fitted or top-dose-only effect, or another doubt; inactive = no such curve, though single readings can be large; an effect the other way counts as inactive or inconclusive.

Cc1ccnc2nc(C(=O)OCC(=O)Nc3ccccc3C(C)(C)C)nn12	none
O=c1[nH]c2ccccc2nc1/C=C/c1ccc(O)cc1	IL1B secr inh -76, DT40 TDP1 no CPT 15µM, TDP1 cell CPT inconclusive
CC(=O)c1c(C)[nH]c(C(=O)COc2cc(C)ccc2C(C)C)c1C	DT40 TDP1 no CPT 4.6µM, HT1080 IDH1KD tx inconclusive, TDP1 cell CPT 8.2µM
O=C1NC2CCCCC2C(=O)N1OS(=O)(=O)c1ccccc1 (stereo unspecified)	IL1B secr inh -78, DT40 TDP1 no CPT 12µM, HT1080 IDH1KD tx inconclusive, TDP1 cell CPT 2.6µM
CC(C)(C)c1ccccc1OCC(O)CN1CCN(c2ccccn2)CC1 (stereo unspecified)	DT40 TDP1 no CPT inconclusive, TDP1 cell CPT 16µM
O=C(CCc1c[nH]c2ccccc12)OCc1cccc([N+](=O)[O-])c1	none
O=C(CSc1nnc(Cn2nnc3ccccc32)o1)N(Cc1ccc(F)cc1)c1ccccc1	IL1B secr inh -82.4, DT40 TDP1 no CPT 7.08µM, HT1080 IDH1KD tx inconclusive, TDP1 cell CPT 7.31µM, HT1080NT lethal 0.282µM
Clc1ccc(-n2ncc3c(NCCCn4ccnc4)ncnc32)cc1	TDP1 cell CPT inconclusive
C[C@H](NC(=O)N1CCn2c1nc1ccccc12)C(=O)NCc1ccc(F)cc1	none
COc1ccc(C2C(C#N)=C(N)Nc3onc(C(C)(C)C)c32)c(OC)c1 (stereo unspecified)	DT40 TDP1 no CPT 18µM, TDP1 cell CPT inconclusive
CC#CCN(CC#CC)S(=O)(=O)c1ccc(S(=O)(=O)N2CCOCC2)cc1	DT40 TDP1 no CPT 16µM, TDP1 cell CPT inconclusive
C=CCNC(=S)N(CC)c1cccc2ccccc12	DT40 TDP1 no CPT inconclusive
CCCCCCOc1ccc(CC(=O)O)cc1	none (no result: IL1B secr inh)
CC(=O)Nc1cc(-c2cccc(NS(C)(=O)=O)c2)cn2c(-c3cccc(C(C)=O)c3)cnc12	DT40 TDP1 no CPT 18µM, HT1080 IDH1KD tx inconclusive, TDP1 cell CPT 16µM, HT1080NT lethal inconclusive
CSC[C@H]1CN(CCc2ccccc2)C(=O)[C@@H]1CC(=O)Nc1ccc(Br)cc1	DT40 TDP1 no CPT inconclusive, TDP1 cell CPT inconclusive
CCOc1ccccc1NC(=O)COc1cccc2c(=O)n(CCOC)ccc12	DT40 TDP1 no CPT 13µM, TDP1 cell CPT 11.6µM (no result: IL1B secr inh, HT1080 IDH1KD tx, HT1080NT lethal)
Cc1cc(=O)n(Cc2cccc(Br)c2)c2c1c(C)nn2-c1ccccc1	none (no result: IL1B secr inh, HT1080 IDH1KD tx, HT1080NT lethal)
CC(Sc1nnc(CN2CCCC2)n1Cc1ccccc1)C(=O)Nc1ccc(F)cc1Cl (stereo unspecified)	IL1B secr inh inconclusive, DT40 TDP1 no CPT 26µM, TDP1 cell CPT 18µM
CC(=O)Oc1ccc2c(=O)c(Oc3ccccc3[N+](=O)[O-])coc2c1	DT40 TDP1 no CPT inconclusive
CC(C)NC(=O)C1CCN(Cc2cccc(Oc3ccccc3)c2)CC1	none
O=C(c1ccccc1)C1CN(Cc2ccccc2)CCC1(O)c1ccccc1 (stereo unspecified)	IL1B secr inh inconclusive, DT40 TDP1 no CPT 12µM, TDP1 cell CPT 7.3µM
CCOC(N)=O	none (no result: IL1B secr inh, HT1080 IDH1KD tx, HT1080NT lethal)
COCCn1c(SCC(=O)N2CCN(c3ccccc3)CC2)nc2c(c1=O)SC(C)C2 (stereo unspecified)	DT40 TDP1 no CPT 18µM, TDP1 cell CPT 21µM
Cc1cc(=O)oc2cc(OCC3CC(c4ccc(Br)cc4)=NO3)ccc12 (stereo unspecified)	DT40 TDP1 no CPT 16.4µM, TDP1 cell CPT inconclusive
CCN1CCCC1CN(Cc1cc2ccc(C)cc2[nH]c1=O)C(=S)Nc1ccccc1OC (stereo unspecified)	DT40 TDP1 no CPT 21µM, HT1080 IDH1KD tx inconclusive, TDP1 cell CPT inconclusive, HT1080NT lethal inconclusive
Cc1oc2ncn(C)c(=O)c2c1C(=O)N1CCN(c2cccc(C(F)(F)F)c2)CC1	none (no result: IL1B secr inh, HT1080 IDH1KD tx, HT1080NT lethal)
CC1CCCC(NC(=O)c2cccc(S(=O)(=O)N3CCN(c4ccccc4)CC3)c2)C1C (stereo unspecified)	DT40 TDP1 no CPT 13µM, TDP1 cell CPT 18µM
CCN1CCN(C(=O)c2cnn(-c3ncc4c(n3)-c3ccccc3CCC4)c2COC)CC1	none (no result: IL1B secr inh, HT1080 IDH1KD tx, HT1080NT lethal)
Nn1c(SCc2ccc(Br)cc2)nnc1-c1cccnc1	none
COc1cc2c(cc1OC)/C(=C/C(C)=O)OC2	none
CCN(/C=N/S(=O)(=O)c1ccc(Cl)cc1)CC	none
COC(=O)C1=CN(c2ccc(C(C)(C)C)cc2)C(N)=C(C#N)C1c1ccccc1F (stereo unspecified)	DT40 TDP1 no CPT 21µM, TDP1 cell CPT inconclusive
